Screening results: PubChem BioAssay, several laboratories
Sampled rows, rich in hits. Any-hit rate of the full collection: about 8.9%.
M1 antag: antagonists of rat M1 muscarinic receptor. Muscarinic acetylcholine receptor M1 (Rattus norvegicus), P08482. B-score at 10 µM. hit rate 3.4% among 64,000. CHO-M1 cells, Fluo-4 calcium, ACh EC80 antagonist mode; active compounds read low;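 active = calcium fluorescence response, raw or row-and-column corrected B-score, differing from the plate sample mean either way at a set confidence level, mostly lower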
M1 ag: M1 muscarinic receptor agonists, primary screen, CHO-M1 cells, Fluo-4 calcium, agonist mode | hit rate 3% among 64,000 | Fluo-4 calcium fluorescence; active compounds read high | Muscarinic acetylcholine receptor M1 | AID 626, 2007 | B-score at 10 µM;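 active = fluorescence rise, raw or as B-score row- and column-corrected plate score, outside the 99.7% band of its plate's samples, either direction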
WNV protease inh: inhibitors of WNV NS2B-NS3 protease, primary screen, biochemical, fluorogenic substrate; Genome polyprotein (West Nile virus), P06935; fluorogenic substrate Ex360/Em465; active compounds read low; z-score (no concentration beside the values); hit rate 0.18% among 65,000; in the data active = z-score below about -3
mHtt clearance: clearance of mutant huntingtin inclusions, primary screen, imaging, HeLa Exon1htt(103Q)mCFP, confocal imaging; aggregate imaging; zero = plate's median compound well; inhibition, % at 1.5 µM; hit rate 0.42% among 47,000; AID 853, 2007;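 active = inhibition of aggregate fluorescence above about 70%, also judged a hit by eye on the cell image, limit read from the data, passing the limit was not always enough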;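 note: cells exposed to compound for three days before fixation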
D1 allo mod: D1 CRE-luciferase signal change, two-sided – cell-based, HEK293 D1, dopamine EC30, D1 allosteric modulator project, primary screen; AID 641, 2007; dopamine EC30 potentiation; actives deviate in either direction; B-score at 10 µM; D(1A) dopamine receptor (Homo sapiens), P21728; hit rate 5.9% among 58,000;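 active = luminescence count or its row- and column-corrected plate score outside the 99.7% band of the plate's sample wells, on either side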
Target sequence (P21728 whole entry, looked up): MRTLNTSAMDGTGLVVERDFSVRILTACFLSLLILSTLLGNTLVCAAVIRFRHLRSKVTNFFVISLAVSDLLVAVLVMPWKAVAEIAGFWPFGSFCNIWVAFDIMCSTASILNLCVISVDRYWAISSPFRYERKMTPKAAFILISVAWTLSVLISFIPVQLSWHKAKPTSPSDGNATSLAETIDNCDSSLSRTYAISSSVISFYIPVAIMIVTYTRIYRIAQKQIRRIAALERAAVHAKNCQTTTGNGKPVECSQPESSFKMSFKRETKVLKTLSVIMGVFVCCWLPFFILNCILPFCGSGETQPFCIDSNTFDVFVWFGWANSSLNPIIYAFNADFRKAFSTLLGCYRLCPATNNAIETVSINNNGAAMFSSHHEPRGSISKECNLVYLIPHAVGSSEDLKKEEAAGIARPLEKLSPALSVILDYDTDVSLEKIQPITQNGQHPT
M1 antag conf: rat M1 muscarinic receptor antagonists, confirmation, CHO cells, Fluo-4 calcium, duplicate; calcium response (max-min fluorescence) at 10 µM; ACh EC80 antagonism; active compounds read low; hit rate 43% among 1,700; AID 677, 2007; shares compounds with M1 antag;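 active = calcium response below the same-plate mean of wells given acetylcholine alone at its 80%-effect dose, minus 3 SD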
mGluR4 antag: human mGluR4 response to M1 antagonist hits, M1 allosteric modulator project, cell-based, antagonist mode, secondary assay 1. hit rate 0.9% among 1,700. AID 678, 2007. fluorescence response (max-min) at 10 µM. CHO-mGluR4 calcium flux, Fluo-4 fluorescence, glutamate EC80; active compounds read low. shares compounds with M1 antag;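 active = fluorescence response below the plate's average for near-maximal glutamate wells, less 3 SD of those wells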;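 note: raw unnormalized fluorescence span taken in the window right after glutamate addition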
Hits are given with their value.

Results for c1ccc(CN2CCC(N3CCN(Cc4ccc5c(c4)OCO5)CC3)CC2)cc1 ?
M1 antag: -2.26; M1 ag: inactive; WNV protease inh: inactive; D1 allo mod: inactive; M1 antag conf: 330; mGluR4 antag: inactive

What do the screens show for `O=C(Nc1ccc2nc(-c3cccs3)c(-c3cccs3)nc2c1)N1CCOCC1`?
M1 antag: -12; M1 ag: inactive; WNV protease inh: inactive; D1 allo mod: inactive; M1 antag conf: 138; mGluR4 antag: inactive

How did COc1ccc(C)cc1NC(=O)c1cc2c(C)nc3ccccc3c2o1 do in these assays?
M1 antag: inactive; M1 ag: inactive; WNV protease inh: inactive; D1 allo mod: inactive

How did CCS(=O)(=O)N1CCC(C(=O)NCCN2CCN(Cc3ccccc3)CC2)CC1 do in these assays?
M1 antag: -3.4; M1 ag: inactive; WNV protease inh: inactive; mHtt clearance: inactive; D1 allo mod: inactive; M1 antag conf: inactive; mGluR4 antag: inactive

What do the screens show for `O=c1c2ccccc2[nH]c(=S)n1CCN1CCN(Cc2ccccc2)CC1`?
M1 antag: -4.2; M1 ag: inactive; WNV protease inh: inactive; D1 allo mod: inactive; M1 antag conf: 508; mGluR4 antag: inactive

How did Cc1ccc2ccc(S(=O)(=O)n3nc(C)cc3C)cc2c1 do in these assays?
M1 antag: -1.97; M1 ag: inactive; WNV protease inh: inactive; mHtt clearance: inactive; D1 allo mod: inactive; M1 antag conf: 443; mGluR4 antag: inactive

What do the screens show for `Clc1ccc(-c2nn3c(Cn4cnc5ccccc54)nnc3s2)c(Cl)c1`?
M1 antag: inactive; M1 ag: inactive; WNV protease inh: inactive; D1 allo mod: inactive

What do the screens show for `COc1ccccc1N1CCN(CCCC(=O)c2ccc(F)cc2)CC1`?
M1 antag: -2; M1 ag: inactive; WNV protease inh: inactive; mHtt clearance: inactive; D1 allo mod: inactive; M1 antag conf: 266; mGluR4 antag: inactive

Results for CC(CN1CCCCC1)OC(=O)c1ccc2c(c1)OCO2 (stereo not given) ?
M1 antag: -2.7; M1 ag: inactive; WNV protease inh: inactive; mHtt clearance: inactive; D1 allo mod: inactive; M1 antag conf: inactive; mGluR4 antag: inactive

What do the screens show for `Cc1cccn2c(=O)c3cc(C#N)c(=NC(=O)c4ccc5c(c4)OCO5)n(CC(C)C)c3nc12`?
M1 antag: inactive; M1 ag: inactive; WNV protease inh: inactive; D1 allo mod: inactive

How did O=C(CN(c1ccccc1)S(=O)(=O)c1ccccc1)N1CCN(Cc2ccc3c(c2)OCO3)CC1 do in these assays?
M1 antag: -4.05; M1 ag: inactive; WNV protease inh: inactive; D1 allo mod: inactive; M1 antag conf: 436; mGluR4 antag: inactive

Results for Cn1c(CCN2CCCCC2)nc2cc(NS(=O)(=O)c3ccccc3)ccc21 ?
M1 antag: -5.2; M1 ag: inactive; WNV protease inh: inactive; mHtt clearance: inactive; D1 allo mod: inactive; M1 antag conf: 448; mGluR4 antag: inactive

How did CCCCCCNC(=O)c1cc(-c2ccco2)nc2ccccc12 do in these assays?
mHtt clearance: inactive

How did COc1ccc(Nc2nc(C)cc(C)c2C#N)cc1 do in these assays?
M1 antag: inactive; M1 ag: inactive; WNV protease inh: inactive; D1 allo mod: inactive

Results for CCOC(=O)c1sc(NC(=O)CCn2nnc3ccccc32)c(C(=O)OCC)c1C ?
M1 antag: inactive; M1 ag: inactive; WNV protease inh: inactive

What do the screens show for `CCc1ccc2nc(NC3=NCN(CCOC)CN3)nc(C)c2c1`?
M1 antag: inactive; M1 ag: inactive; WNV protease inh: inactive; D1 allo mod: inactive

What do the screens show for `CCCCN(CC)CCNC(=O)c1cc2c(=O)n(C)c3ccccc3c2n1C`?
M1 antag: -4.3; M1 ag: inactive; WNV protease inh: inactive; D1 allo mod: inactive; M1 antag conf: 412; mGluR4 antag: inactive

What do the screens show for `O=C(O)c1ccc(NC(=O)C2(c3ccccc3)CCOCC2)cc1`?
M1 antag: inactive; M1 ag: inactive; WNV protease inh: inactive; mHtt clearance: inactive; D1 allo mod: inactive

Results for CC1CCCN(C(=O)C2CCN(CC(C)c3ccccc3)CC2)C1 (stereo not given) ?
mHtt clearance: inactive

What do the screens show for `COc1ccc(-c2csc(N(CC3CCCO3)C(=O)c3ccco3)n2)cc1` (stereo not given)?
M1 antag: inactive; M1 ag: inactive; WNV protease inh: inactive; D1 allo mod: inactive

What do the screens show for `CCOC(=O)C1=C(C)NC(=O)NC1c1c(OCC(=O)N2CCCCC2)ccc2ccccc12` (stereo not given)?
M1 antag: inactive; M1 ag: inactive; WNV protease inh: inactive; D1 allo mod: inactive

What do the screens show for `COCC(C)NC(=O)C1CC(c2cccc(Br)c2)=NO1` (stereo not given)?
M1 antag: inactive; M1 ag: inactive; WNV protease inh: inactive; mHtt clearance: inactive; D1 allo mod: inactive

Results for CC(C)[C@H](NC(=O)OC(C)(C)C)c1nnc(SCC(=O)Nc2ccc(Br)cc2)o1 ?
M1 antag: inactive; M1 ag: inactive; WNV protease inh: inactive; mHtt clearance: inactive; D1 allo mod: inactive

What do the screens show for `CCOC(=O)c1cnc(-n2nc(C)cc2C)nc1NCc1ccccc1`?
M1 antag: -4.3; M1 ag: inactive; WNV protease inh: inactive; mHtt clearance: inactive; D1 allo mod: inactive; M1 antag conf: 405; mGluR4 antag: inactive

How did CC(CN1CCCCC1)OC(=O)c1cc2ccccc2o1 (stereo not given) do in these assays?
M1 antag: -4.7; M1 ag: inactive; WNV protease inh: inactive; D1 allo mod: inactive; M1 antag conf: 296; mGluR4 antag: inactive

How did CCOc1ccc(NC(=O)C2CC(=O)N(c3cc(C)cc(C)c3)C2)cc1 (stereo not given) do in these assays?
M1 antag: -2.8; M1 ag: inactive; WNV protease inh: inactive; mHtt clearance: inactive; D1 allo mod: inactive; M1 antag conf: inactive; mGluR4 antag: inactive

Results for Cc1nnc(SCC(=O)Nc2ccc(S(=O)(=O)N3CCCC3)cc2)n1N ?
M1 antag: -4.7; M1 ag: inactive; WNV protease inh: inactive; mHtt clearance: inactive; D1 allo mod: inactive; M1 antag conf: 276; mGluR4 antag: inactive

What do the screens show for `O=[N+]([O-])c1cc(/C=N/OCc2c(Cl)cccc2Cl)ccc1N1CCOCC1`?
mHtt clearance: inactive

What do the screens show for `COc1ccc(CNC(=O)CSc2nnnn2-c2ccccc2)cc1`?
M1 antag: -4.8; M1 ag: inactive; WNV protease inh: inactive; D1 allo mod: inactive; M1 antag conf: inactive; mGluR4 antag: inactive

How did CCOC(=O)c1ccc2c(c1)nc(COc1ccc3ccccc3c1)n2CC do in these assays?
mHtt clearance: inactive
